For 22 sequences, PBM binding z-score results are on record in the supplement of paper PMC6555819.

This test relates to RARa homodimer (NR concentration 270 nM). Briefly: PBM binding z-score (relative to random genomic background probes); higher = stronger binding; sequences stand for … in GC…GCGATTGACAGCGTAGAATGAAGG
In short, it runs like this: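 Regression normalization was applied to scanned fluorescence from custom Agilent 4×180K protein-binding microarrays. Before scanning, arrays were incubated 1 h with ligand-free nuclear receptor dimers, and binding was detected with antibodies against each partner (one per run). Binding z-scores use the random background probes as reference.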
Consider CCTAGCAGGCCAATCTGGGTGACTCAAGGCTTGA, for which the PBM binding z-score is -0.515.

CGAACTAGGTCAGAACTGGACAGTGAAGGATGAT had a PBM binding z-score of -0.224. In the case of GGAACGAGGGCATTCGAGTTGATGGCATGGCGAT it was -0.893. The sequence TCAGACAGGTGAAGGTAACTCCGGTACGCAGTCG yielded a PBM binding z-score of 0.0905.

With CGTCCCAGGTCAATGCTAGGTCAGTGAAAGCATT, the PBM binding z-score was -0.102. Under TCATATAGGTAAACAGGTGGAAGTCCGTAAGTTA stands 0.928; under CCAGACAGGTGAAAGGTAACCCAGTCTGGTACGC, 0.316. In the case of CTACCAAGCTGAACAAGGTCGTTGATTACTATTC it was 0.561; in that of GGAACGAGGGCGTTCGAGTTGATAGCATGGCGAT, -0.727. For the sequence CAGCCTAGGTCTGGGCCAGTATAGGAGGAACGTT, the PBM binding z-score is -0.886. Under GGAGACAGGTGAAACGCAGGTAACTCAGGGTGGC stands -0.68; under TAGCCTAGGTCATGGGCCGGTATACCACGCGAAC, -0.0532; under CAAACTCGGTCACAGAGGTCAAAGTCCGTGCGTA, 2.88. In the case of CCTACTGCGCCACGAAAGGTCATTGATTCAGTGA it was 2.27; in that of GCGTACGGGTCAAAGGTTATAGCATGAATAGAAT, 0.0431; in that of CCATACGGGTCACGAGGTTATAGCACGACGAGCG, 1.79. Under TCATATAGGTAAATGCTAGGTGAAATTCCGATCT stands 1.28; under CGAACGAGGGGATGAGTTGATAGCAAATGCCGAT, 0.243. In the case of GCATATAGGTGATACAAGGTGAAAGTCCGATTGT, the PBM binding z-score worked out at 0.474. In the case of CCGACTGCGGCAAAGGTTACCATACTCAGTACGA it was 0.118. Under ACTATTAGTTGTGACGAGGGCAACCGATAGGTTG stands 0.293. Under TCGAGTAGGTTACCAATGGGGCATTCCGCTTTCT stands -1.04.
